# Screens deposited in PubChem by The Scripps Research Institute Molecular Screening Center.
# Fam108B inh: Fam108B inhibition, counter-screen for RBBP9 inhibitors; inhibition, % at 9.51 µM; AID 1947; 300,000 tested, 0.33% active; recombinant Fam108B, FP-Rh probe fluorescence polarization;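 active = inhibition above the screen mean inhibition plus 3 SD, computed separately per campaign, cut at about 18% in these data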;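 also: inhibitors lower polarization as less probe binds the enzyme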
# pPAFAH inh: inhibitors of human plasma PAF acetylhydrolase (pPAFAH). AID 463082. recombinant pPAFAH, FP-rhodamine probe fluorescence polarization. inhibition, % at 3.39 µM. 330,000 tested, 1.5% active;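 active = inhibition above the mean inhibition across the screen plus 3 SD, cut at about 25% in these data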;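 also: inhibitors block binding of the rhodamine activity-based probe so polarization drops; 0% = enzyme with DMSO and 100% = wells lacking pPAFAH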
# PAFAH1B2 inh: inhibitors of human PAFAH1B2. recombinant PAFAH1B2, FP-rhodamine activity probe, fluorescence polarization. inhibition, % at 3.39 µM. 340,000 tested, 1.2% active;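 active = inhibition above the mean of all tested compounds plus 3 SD, cut at about 24% in these data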;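 also: 0% = enzyme with DMSO and 100% = wells lacking PAFAH1B2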
# Target sequence (P68402 whole entry, looked up): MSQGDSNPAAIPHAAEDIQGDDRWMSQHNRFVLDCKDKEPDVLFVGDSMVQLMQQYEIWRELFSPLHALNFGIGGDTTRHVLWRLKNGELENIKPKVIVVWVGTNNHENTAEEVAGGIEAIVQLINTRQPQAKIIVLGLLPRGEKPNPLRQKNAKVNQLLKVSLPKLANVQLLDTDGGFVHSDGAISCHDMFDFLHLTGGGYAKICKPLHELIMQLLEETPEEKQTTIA
# PAFAH1B3 inh: inhibitors of human PAFAH1B3; inhibition, % at 3.39 µM; recombinant PAFAH1B3, FP-rhodamine probe, fluorescence polarization; 340,000 tested, 0.28% active;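 active = inhibition above the screen-wide average of all tested compounds plus 3 SD, cut at about 25% in these data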;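 also: 0% = enzyme with DMSO only and 100% = wells lacking PAFAH1B3 protein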
# PAFAH2 FP inh: PAFAH2 (human) inhibition; Q99487; recombinant PAFAH2, FP-rhodamine activity probe, fluorescence polarization; inhibition, % at 3.39 µM; 340,000 tested, 0.99% active; AID 492956;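 active = inhibition above the mean over all tested compounds plus 3 SD, cut at about 30% in these data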;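 also: inhibitors block probe labeling of enzyme so polarization drops; 0% = enzyme with DMSO and 100% = wells lacking PAFAH2 protein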
# PME-1 inh: PME-1 (human) inhibition; recombinant PME-1, FP-Rh probe fluorescence polarization; 320,000 tested, 0.53% active; inhibition, % at 5.9 µM; Q9Y570;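 active = inhibition above the campaign mean of all compounds plus 3 SD, cut at about 26% in these data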;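 also: competitive labeling of PME-1 active site by serine hydrolase directed probe; 0% = PME-1 with DMSO and 100% = wells lacking PME-1 enzyme; inhibitors block probe labeling so polarization falls and inhibition rises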
# * hit, by the source's call; / = no result shown. Only some compounds are listed: those with a hit (about 2.8% of all), similar ones and a draw of the others.
SMILES,Fam108B inh,pPAFAH inh,PAFAH1B2 inh,PAFAH1B3 inh,PAFAH2 FP inh,PME-1 inh
COc1ccc(-n2nc(C(=O)O)cc2-c2ccccc2)cc1,-2,2,2,-2,1,6
COc1ccc(C=NNc2ccc([N+](=O)[O-])cc2S(=O)(=O)Nc2ccccc2C(=O)O)cc1OC,/,33*,1,14,11,/
COc1ccc(-n2c(SC3CCOC3=O)nc3ccccc32)cc1 (stereo not drawn),-2,31*,4,-2,-2,-8
Clc1ccccc1OCCCCn1ccnc1,-5,-3,1,-2,8,-2
Cc1ccc(S(=O)(=O)Nc2ccc3c(c2)C(=O)N([C@H](C)CO)C[C@H](C)[C@@H](CN(C)C(=O)Nc2ccc(C(F)(F)F)cc2)O3)cc1,/,25*,8,4,7,/
CCOc1cc(N2CCOCC2)c(OCC)cc1NC(=O)c1cccc(S(=O)(=O)N2CCOCC2)c1,/,2,3,4,8,/
O=C(COc1ccccc1F)NC12CC3CC(CC(C3)C1)C2,-1,-3,7,-2,0,-6
CC(=O)Nc1ccc(S(=O)(=O)Nc2ccc(S(=O)(=O)Nc3nccs3)cc2)cc1,0,5,2,2,-23,2
COc1ccc(Cl)cc1Nc1nc(-c2sc(NC(=O)C(C)(C)C)nc2C)cs1,10,10,2,10,3,-2
S=c1[nH]nc(Cc2ccccc2)n1-c1ccc(Cl)cc1,0,5,29*,7,-4,6
O=C(CN1c2ccccc2Sc2ccccc21)NNC(=S)Nc1ccc(Cl)cc1Cl,2,34*,-2,-3,4,3
COc1cc(-c2cc(=O)c3c(O)c(OC)c(OC)c(O)c3o2)ccc1O,5,26*,6,25,7,6
COc1cc(/C=C2\S/C(=N/S(=O)(=O)c3ccc(C)cc3)NC2=O)c([N+](=O)[O-])cc1OC,0,14,15,15,1,-2
CCOc1ccccc1C(=O)NCCNC(=O)c1ccccc1OCC,1,2,3,0,0,3
Cc1ccc(S(=O)(=O)NC(CC(C)C)C(=O)Nc2ccncc2)cc1 (stereo not drawn),2,2,25*,-4,7,-9
O=C(Nc1ccc(N2CCOCC2)cc1)C1(c2ccc(Cl)cc2)CCC1,1,8,80*,-4,-2,-4
OCCCNc1cc(-c2ccccc2)nc2cc(-c3ccc(F)cc3)nn12,2,4,26*,5,-10,6
COc1cc(C(=O)ON=C2C(C)=CC(=O)C=C2C)cc(OC)c1OC,-1,5,7,9,83*,-25
O=C(O)CCN1C(=O)/C(=C\c2ccncc2)SC1=S,4,1,-4,5,2,-2
NC(=O)Cc1ccc(C(=O)CSc2nnc(-c3ccncc3)n2C2CC2)s1,/,33*,6,3,19,/
CCOC(=O)Cn1c(=O)oc2cc(S(=O)(=O)NC3CCCCC3)ccc21,3,6,5,-8,-1,-2
O=C(NNC(=O)c1ccccc1O)c1cc2ccccc2o1,-6,26*,10,14,15,-5
CCOC(=O)c1ccc(Nc2nc(N)c3cc(OC)c(OC)cc3n2)cc1,12,9,8,-4,4,27*
CCc1nnc(NS(=O)(=O)c2ccc(N=CC3=C(O)CC(C)(C)CC3=O)cc2)s1,-2,0,1,9,-6,0
CCOC(=O)C1=C(COC(=O)c2cc(Br)c(Br)s2)NC(=O)NC1C (stereo not drawn),-1,2,2,4,-1,2
SMILES,Fam108B inh,pPAFAH inh,PAFAH1B2 inh,PAFAH1B3 inh,PAFAH2 FP inh,PME-1 inh
CCOC(=O)C1CCN(C(=O)Nc2ccc3c(c2)nc(C)n3C)CC1,-4,-1,4,10,-8,4
NC(=O)COC(=O)c1ccc(Oc2ccccc2)cc1,0,1,3,13,6,9
COCCN(C(=O)C1CCN(C(=O)c2ccccc2C)CC1)c1c(N)n(CC(C)C)c(=O)[nH]c1=O,/,1,-2,4,-8,0
CCOc1ccc(NC(=O)CN(C)C(=O)CCNC(=O)c2ccco2)cc1OCC,/,1,-3,8,6,2
COC(=O)C1CSc2[nH]c(=O)sc2C1c1ccccc1 (stereo not drawn),3,2,28*,3,11,7
COc1ccc(/C=N/Nc2snc(SC)c2C#N)cc1OC,11,24,4,10,4,40*
